Experimental data from the emibetuzumab library of Makowski et al. (2022).
Some of the results follow. The true hit rate is not given.

B1: VH:VL chains; a variant is named by its letters at X, in order (parent)
chain 1: QVQLVQSGAEVKKPGASVKVSCKASGYTFTDYXMHWVRQAPGQGLEWMGXVNPNXXXTTYNQKFEGRVTMTTDTSTSTAYMELRSLRSDDTAVYYCARXNXLDXWGQGTTVTVSS
chain 2: DIQMTQSPSSLSASVGDRVTITCSVSSSVSSIYLHWYQQKPGKAPKLLIYSTSNLASGVPSRFSGSGSGTDFTLTISSLQPEDFATYYCQVYSGYPLTFGGGTKVEIK

Variants of: B1
Test: yeast display scFab, FACS + sequencing
Details: with MET
Summary of the method: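 Antigen binding was called positive for sequences present in both antigen-positive samples and negative for those present only in the input. These calls came from deep sequencing, in two replicates, of round-3 sorted and input populations from a heavy-chain CDR mutant scFab yeast surface library. The library was first enriched twice magnetically on HGFR-Fc-coated Protein A beads and then by FACS, gating the top 50% antigen-positive cells after 3 h labelling at room temperature with 1 nM HGFR-Fc plus anti-Myc in PBSB with 1% milk.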

Variant | antigen binding call
AKTGNDVA | no binding
DRAGDALD | binds
DRAGDSLD | no binding
DTTGSALD | no binding
YRAEGALD | binds
DRREDALD | binds
YRAGDALD | binds
DAGAADVV | no binding
DRGGDDVD | no binding
YTGGNDAD | no binding
AREGDAGD | no binding
ARRTDVAD | binds
AARADSAD | no binding
VRRRGAAD | binds
VGGGGAAD | no binding
YATAADAD | no binding
YRRRGVAD | binds
YRAGGDAD | binds
FERRAFGY | no binding
YRRRGDAD | binds
YRRKGDAD | no binding
YRRRGAAD | binds
YRRGGAAD | binds
AAARNFLF chain 1 V68I | no binding

Variant | antigen binding call
SEARSSAS | no binding
DEGGTDSF | no binding
VKGASDVV | no binding
DTGGGAGA | no binding
VRGRGYAA | binds
VRGRGFAA | no binding
YRGKGYAA | binds
VRGTGYAS | no binding
YKGRGYVA | no binding
YRGRGYAA | binds
YKGRGYAA | binds
VTTRAASV | no binding
SREEGFSV | no binding
YEGRGDVA | no binding
YRGRGVAA | binds
YRAGGYAA | binds
VTGRGDLA | no binding
VRAGGDLA | no binding
VRGRGDLA | binds
YGGRGAVA | binds
YGGGGAVA | no binding
SETKGDVY | no binding
DREEGFSV | no binding
AAGGDYVF | no binding

Variant | antigen binding call
VTEGDAGD | no binding
YRRRGSWS | binds
YRRRGAWS | binds
YAKADYSS | no binding
YERRGSWS | no binding
YRRRGYSS | binds
YRRGGAWS | binds
VERRGSWS | no binding
VTRGDVWV | no binding
VTGTGDVV | no binding
SEGTGAGV | no binding
YRRRGAAS | binds
SKRRGSLS | binds
YRRRGSLS | binds
SKTKSDGS | no binding
YRRRGSSS | binds
SKERGDLV | no binding
VETEGAGA | no binding
SREAADGV | no binding
AETTDSWV | no binding
FGATSVSF | no binding
SARTDFWF | no binding
ARAETDVY | no binding
YRRRGSAS | binds

Variant | antigen binding call
YRRRGALS | binds
YRRRSSSS | binds
YRRRGSVS | binds
DARGGSSS | no binding
VTEENDGY | no binding
FAEGDDVY | no binding
ATTKSDVA | no binding
YARETDGA | no binding
DAGAADGA | no binding
YRRRGASS | binds
YRRRGSGS | binds
DAEATDVA | no binding
YKEKGAVD | no binding
YRAGTSGD | binds
YREKGAGD | binds
YRAKGSGD | binds
YRAKGAGD | binds
VAEKGAGD | no binding
DGGEGVVY | no binding
AKRGAFAD | no binding
VGGKNSVD | no binding
VKGRADAD | no binding
YRAGASGD | binds
YRAGSSGD | binds

Variant | antigen binding call
YRRKGAGD | binds
YAAGASVD | no binding
VKEADDVA | no binding
YREGGSVD | binds
YRERSSLD | binds
DAEGGSLD | no binding
YREGGSLD | binds
YRGRTSLD | binds
VTEGGSVD | no binding
VTTKSDVF | no binding
AETKGDVY | no binding
SAGEGDGV | no binding
VKKRGAWS | binds
FKKRGAWS | binds
FKTEGFVS | no binding
YKTRSAWS chain 1 M48I | no binding
VKEKGAWV | no binding
AKKRGAWS | binds
YARGADGS | no binding
YKRGAAWS | binds
AAKRGSWV | no binding
AERRGSWS | no binding
VKEKGAWS | no binding
FAKRGAWS | no binding

Variant | antigen binding call
DATGGDVF | no binding
YERTTDLS | no binding
VGGTSDGD | no binding
VTEEGDWV | no binding
ATKGAAVA | no binding
YKKRGAWS | binds
YEKGGAWS | no binding
VTTKSAGV | no binding
DAEATSLV | no binding
YRRGSSAA | binds
YRRGGSAA | binds
VTGEDDVD | no binding
VEEEGSAV | no binding
VKARGSAF | binds
VKARGSAV | binds
VKARGAAV | binds
VKAGGDAV | no binding
VAARGDAA | no binding
VKGRASAF | no binding
VKAGDAAV | no binding
VAARGAAV | no binding
SGREGDSA | no binding
DGGGNVSD | no binding
DEGGTDWV | no binding

Variant | antigen binding call
SAREGYSV | no binding
DEARNAGA | no binding
FRTADVGV | no binding
FRGRGSGV | binds
FRTRSSGV | binds
FRAGSSGV | binds
FRGRSSGV | binds
VTKGGSSA | no binding
SEKKADWA | no binding
VTTKSDVA | no binding
VRTEDDVY | no binding
FKGRGSGV | binds
SEGRGSGV | no binding
VGGTSSSV | no binding
VRGEGSWD | binds
VRGTGSAD | no binding
VRGTGDWD | no binding
VRGTGSWD | binds
YTEGDDGV | no binding
YTGGDDWV | no binding
DEGTDYAA | no binding
FKGRGDGS | no binding
FKGRGAWS | binds
FKGRGAGS | binds

Variant | antigen binding call
FKTGDAWS | no binding
DATGGDGA | no binding
YTGTSSAD | no binding
DKGGSSLD | no binding
YKGGSSAD | binds
YKGGSSLD | binds
YEGTGSAD | no binding
DATGGSSA | no binding
YKRAAVWD | no binding
YRRGDFWA | no binding
YTRGNAWA | no binding
YKRGDAWD | binds
YKRGSAWD | binds
YKRGDAWA | binds
VEGRGAVY | no binding
YKGRGAAY | binds
VKGRGAAY | binds
VKGTGVAY | no binding
YAGETFGA | no binding
SETGGFVV | no binding
DGGENDVY | no binding
ARTKGSGY | no binding
YRRKGSGY | binds
YRKGGSGY | binds

Variant | antigen binding call
YTKEASGY | no binding
YRGRGSAY | binds
FRGRGSSY | binds
FRGRGAAY | binds
FRGRGSAY | binds
YEGGADVF | no binding
DAGAADAV | no binding
DTGTGSWD | no binding
VTEGGDAA | no binding
FTGRGAVA | no binding
FKGRGAAY | binds
FTGRGAAA | binds
FTRAGAAA | no binding
SEARSDSV | no binding
VKAGDAVY | no binding
VRAGDSGY | binds
YRAGDSGY | binds
DRAGDDGY | no binding
YTGTSDLA | no binding
